Results taken from PubChem BioAssay.
Values without a mark were called inactive. How the calls were made is not given here.

target: Pantothenate synthetase (Mycobacterium tuberculosis (strain ATCC 25618 / H37Rv)) (UniProt P9WIL5); assay: Coupled enzyme confirmation of inhibitors against recombinant Mtb PanC (AID 375); conditions: coupled enzyme assay; at 10 µM, hits give high values;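 further: 0% = full reaction with vehicle and 100% = no enzyme background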
Sequence (P9WIL5 whole entry, looked up): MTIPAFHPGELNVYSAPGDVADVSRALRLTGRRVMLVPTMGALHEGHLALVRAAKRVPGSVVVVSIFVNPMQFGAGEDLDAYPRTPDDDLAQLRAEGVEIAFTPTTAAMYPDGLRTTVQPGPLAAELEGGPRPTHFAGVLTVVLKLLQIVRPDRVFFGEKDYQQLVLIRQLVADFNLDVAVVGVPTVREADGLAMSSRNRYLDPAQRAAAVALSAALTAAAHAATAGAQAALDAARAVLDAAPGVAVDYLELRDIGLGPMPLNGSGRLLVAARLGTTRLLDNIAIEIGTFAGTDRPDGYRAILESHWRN

Row | SMILES | inhibition
1 | Cc1ccc(O)c(C(=O)c2cc(C#N)c(=O)n(CC3CCCO3)c2)c1 (stereo not given) | 8%
2 | CC(=O)c1cccc(S(=O)(=O)N2CCC(n3nnc4cc(F)ccc43)CC2)c1 | 0%
3 | Cc1nc(-c2ccccc2)sc1C(N)=O | 0%
4 | CCCc1cc(N2CCCC2)n2nc(C)c(-c3ccccc3)c2n1 | 0%
5 | c1ccc(-c2noc(C34CC5CC(CC(C5)C3)C4)n2)nc1 | 6%
6 | CC(C)c1ccc(CNc2ccc(N3CCOCC3)cc2)cc1 | 2%
7 | Cc1ccc(NC2=NCC(=O)N2c2ccc3c(c2)OCCO3)c(C)c1 | 7%
8 | C=CCn1c(SCC(=O)Nc2ccc3c(c2)OCO3)nc2ccccc2c1=O | 2%
9 | CCOC(=O)Cn1nc(-c2ccc(C)cc2)ccc1=O | 0%
10 | CCc1cc2c(=O)c(-c3nc4ccccc4[nH]3)coc2cc1OC(=O)N1CCOCC1 | 7%
11 | CC(C)OC(=O)c1cc(=O)[nH]c2ccccc12 | 0%
12 | O=C(Nc1ccc(N2CCCC2)cc1)c1cccc(F)c1 | 4%
13 | O=C(COC(=O)C1CCN(S(=O)(=O)c2cccs2)CC1)c1cc2ccccc2o1 | 0%
14 | Cc1c(NC(=O)CSc2nnc3sc4ccccc4n23)c(=O)n(-c2ccccc2)n1C | 0%
15 | CCOC(=O)N1CCC(Nc2ncnc3c2cnn3-c2ccc(C)cc2C)CC1 | 3%
16 | COc1ccc(C(=O)OC(COc2ccccc2)Cn2ccnc2)cc1 (stereo not given) | 0%
17 | CCC1CCCN1Cn1cnc2c([nH]c3ccc(OC)cc32)c1=O (stereo not given) | 1%
18 | COC(=O)NCC(c1cccnc1)N1CCOCC1 (stereo not given) | 0%
19 | CCOC(=O)c1sc(NC(=O)C2CC=CCC2C(=O)O)nc1C (stereo not given) | 3%
20 | CCc1ccc(NC(=O)c2cc(-c3ccco3)on2)cc1 | 4%

Row | SMILES | inhibition
21 | O=S1(=O)CC(N2CCCCC2)C(N2CCCCC2)C1 (stereo not given) | 6%
22 | Cc1cn([C@H]2C[C@H](N=[N+]=[N-])[C@@H](CO)O2)c(=O)[nH]c1=O | 0%
23 | CC(C)c1nc(N2CCN(C(=O)c3ccco3)CC2)c2c3c(sc2n1)CCCC3 | 1%
24 | CC1(C)CC(=O)C=C(Nc2ccc(F)cc2)C1 | 0%
25 | COc1ccccc1OCc1ccc(C(=O)Nc2ccncc2)o1 | 2%
26 | Cc1cc(C)n(-c2ccc(C(=O)Oc3ccc4c(c3)OCO4)cc2)n1 | 1%
27 | Cc1cc(C)cc(-n2nnc(C(=O)NCc3ccc4c(c3)OCO4)c2N)c1 | 0%
28 | Cc1occc1-c1nc(-c2ccncc2)no1 | 3%
29 | N#Cc1c(NC(=O)COC(=O)C2CC3C=CC2C3)oc(-c2ccccc2)c1-c1ccccc1 (stereo not given) | 1%
30 | O=C(NCc1ccc2c(c1)OCO2)C1CCCN(S(=O)(=O)c2cccnc2)C1 (stereo not given) | 0%
31 | O=C(NC(=O)c1ccc(Cl)cc1)Nc1cc(N2CCCCC2)ncn1 | 0%
32 | CCOCCCNC(=O)c1cc2sc(Cl)cc2n1CC | 0%
33 | CN(C)CCCN1C(=O)c2oc3ccc(Cl)cc3c(=O)c2C1c1cccnc1 (stereo not given) | 0%
34 | Cc1cc(NC(=O)c2ccc3nc(-c4ccccc4)c(-c4ccccc4)nc3c2)no1 | 0%
35 | CC(C)OP(=O)(c1ccc(N(C)C)cc1)C(O)c1ccccc1F (stereo not given) | 0%
36 | Cc1n[nH]c(C)c1S(=O)(=O)Nc1ccc2c(c1)OCCO2 | 0%
37 | CC1(C)C(=O)Nc2ccccc2N1C(=O)COC(=O)Cn1cnc2ccccc2c1=O | 0%
38 | O=C(COC(=O)c1cc(-c2ccco2)nc2ccccc12)NCc1ccc2c(c1)OCO2 | 0%
39 | COc1cccc(C(=O)NC2=NCCS2)c1 | 0%
40 | CCOc1c(C)cc2[nH]c(CCC(=O)O)nc2c1C | 0%
